# An excerpt weighted towards active compounds, which were near 1.2% of everything screened.
# RGS8-Gao – RGS8-Galphao binding modulators, primary screen, biochemical, multiplexed bead flow cytometry; Guanine nucleotide-binding protein G(o) subunit alpha (Homo sapiens), P09471; actives lie on both sides; response (percent of control binding), % at 10 µM; hit rate 0.34% among 220,000; AID 1423, 2008; in the data active = response below about 60% or above about 140%; inactive = in between;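 also: Galphao activated as the GDP aluminium fluoride complex binding bead-coupled RGS8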
# RGS4-Gao reg – modulators of RGS4 binding to Galphao, primary screen, biochemical, multiplexed bead flow cytometry. actives lie on both sides. binding response (% of control), % at 10 µM. hit rate 0.33% among 220,000; in the data active = binding response below about 49% or above about 150%; inactive = in between;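 also: fluorescent Galphao activated with aluminum fluoride binding bead-coupled RGS4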
# RGS7-Gao – RGS7-Galphao binding modulators, primary screen, biochemical, multiplexed bead flow cytometry; Guanine nucleotide-binding protein G(o) subunit alpha (Homo sapiens), P09471; actives lie on both sides; binding response (% of control), % at 10 µM; hit rate 0.35% among 220,000; AID 1439, 2008; in the data active = binding response below about 49% or above about 150%; inconclusive = no clear call, values can overlap the other calls; inactive = in between;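 also: fluorescent Galphao held in activated GDP-AlF4 state binding bead-coupled RGS7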
# GSH fluor – compound fluorescence on glutathione beads, profiling panel, artefact control, biophysical, 488/530 nm, flow cytometry; GSH beads flow cytometry, compound fluorescence 488/530 nm; hits give high values; hit rate 0.25% among 190,000; AID 1776, 2009; fluorescence (KMESF) at 10 µM; in the data active = fluorescence above about 89;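 also: glutathione beads carrying GST-tagged Bcl family fusion proteins plus one bare bead set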
# Avidin fluor – green autofluorescence of compounds with avidin beads – biophysical, 488/530 nm, flow cytometry, artefact control, profiling panel; hit rate 0.38% among 220,000; fluorescence (KMESF) at 10 µM; compound fluorescence 488/530 nm; hits give high values; in the data active = fluorescence above about 47
# RGS16-Gao – modulators of RGS16 binding to Galphao, primary screen, biochemical, human proteins, multiplexed bead flow cytometry. bead-based flow cytometry RGS16-Galphao binding, fluorescence; actives lie on both sides. AID 1441, 2008. hit rate 0.38% among 220,000. Regulator of G-protein signaling 16 (Homo sapiens) + Guanine nucleotide-binding protein …. binding response (% of control), % at 10 µM;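 also: Galphao activated by GDP with aluminum fluoride before binding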
# Target sequence (O15492 whole entry, looked up): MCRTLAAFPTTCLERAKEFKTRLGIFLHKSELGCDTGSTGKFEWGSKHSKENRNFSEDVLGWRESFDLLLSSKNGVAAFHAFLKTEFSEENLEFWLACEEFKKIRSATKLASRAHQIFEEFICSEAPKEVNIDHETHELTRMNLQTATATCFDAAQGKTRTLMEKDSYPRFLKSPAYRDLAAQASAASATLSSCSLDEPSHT
# Target sequence (P09471 whole entry, looked up): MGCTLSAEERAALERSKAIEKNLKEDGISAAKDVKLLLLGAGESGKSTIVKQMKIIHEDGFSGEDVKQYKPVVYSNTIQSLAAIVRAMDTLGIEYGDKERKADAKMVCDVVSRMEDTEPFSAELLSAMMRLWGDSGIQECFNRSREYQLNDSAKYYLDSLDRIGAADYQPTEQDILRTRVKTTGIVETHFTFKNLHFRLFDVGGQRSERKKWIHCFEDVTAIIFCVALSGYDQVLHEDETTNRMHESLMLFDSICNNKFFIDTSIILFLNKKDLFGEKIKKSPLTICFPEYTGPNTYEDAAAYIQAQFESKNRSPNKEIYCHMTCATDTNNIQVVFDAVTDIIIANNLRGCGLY
# RGS4-Gao HTS – modulators of RGS–Galpha-o binding, primary screen, biochemical, multiplexed beads, flow cytometry, RGS4/7/8/16/19; shares compounds with RGS16-Gao; multiplexed bead flow cytometry; RGS4–Galpha-o binding response, % at 10 µM; hit rate 99% among 1,600;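 also: fluorescently labeled Galpha-o bound to GDP with aluminium fluoride binding biotinylated RGS beads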
# Avidin counter – disruption of biotin probe capture by avidin, counter-screen for RGS protein interaction modulators, biochemical, flow cytometry, bead-based. shares compounds with RGS16-Gao. streptavidin beads, fluorescein-biotin binding. inhibition, % at 10 µM. 1,700 tested, under 10 active;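 active = inhibition above 50%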;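 also: median green fluorescence of gated singlet beads compared with DMSO control wells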
# RGS8-Gao confirm – RGS8-Galphao binding modulators, confirmation, biochemical, multiplexed bead flow cytometry, single concentration | bead-based flow cytometry RGS8-Galphao binding, fluorescence; actives lie on both sides | shares compounds with RGS16-Gao | AID 1836, 2009 | hit rate 3% among 1,700 | binding response (% of control), % at 10 µM; in the data active = binding response below about 72% or above about 130%; inactive = in between;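 also: Galphao activated as GDP AlF4 complex before binding bead RGS8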
# RGS7-Gao confirm – RGS7-Galphao binding modulators, confirmation, biochemical, multiplexed bead flow cytometry, single concentration. shares compounds with RGS16-Gao. bead-based flow cytometry RGS7-Galphao binding; actives lie on both sides. response (percent of control binding), % at 10 µM. hit rate 7.8% among 1,700. AID 1837, 2009; in the data active = response below about 75% or above about 130%; inactive = in between;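 also: fluorescent Galphao activated with GDP and aluminum fluoride binding bead-coupled RGS7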
# RGS16-Gao conf – modulators of RGS16-Galphao protein binding, confirmation, biochemical, single concentration, multiplexed bead flow cytometry; shares compounds with RGS16-Gao; bead-based flow cytometry; actives lie on both sides; response (% of control binding), % at 10 µM; hit rate 4% among 1,700; AID 1838, 2009; in the data active = response below about 74% or above about 130%; inactive = in between;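 also: Galphao activated as the GDP aluminium fluoride complex binding bead-coupled RGS16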
# RGS4-Gao confirm – modulators of RGS4-Galphao protein binding, confirmation, biochemical, single concentration, multiplexed bead flow cytometry; shares compounds with RGS16-Gao; actives lie on both sides; binding response (% of control), % at 10 µM; hit rate 4% among 1,700; AID 1840, 2009; in the data active = binding response below about 74% or above about 130%; inactive = in between
# RGS19-Gao single – regulators of RGS19-Galphao binding, confirmation, biochemical, single point, multiplexed bead flow cytometry; shares compounds with RGS16-Gao; bead-based flow cytometry RGS19-Galphao binding; actives lie on both sides; response (percent of control binding), % at 10 µM; hit rate 5% among 1,700; in the data active = response below about 50% or above about 160%; inactive = in between
# Hits are given with their value; i = inactive; ? = inconclusive; nt = no result shown; [ ] = another dose, or the depositor's remark. Unless noted, no rule for the calls is given here.
SMILES,RGS8-Gao,RGS4-Gao reg,RGS7-Gao,GSH fluor,Avidin fluor,RGS16-Gao,RGS4-Gao HTS,Avidin counter,RGS8-Gao confirm,RGS7-Gao confirm,RGS16-Gao conf,RGS4-Gao confirm,RGS19-Gao single
NC(=O)SC/C(=N\S(=O)(=O)c1ccccc1)Nc1ccccc1,i,349.8[activator],268.1[activator],i,189,418.5[activator],nt,i,i,i,i,i,i
CCOC(=O)c1ccccc1NC(=O)CN(c1ccc(OCC)cc1)S(C)(=O)=O,i,i,i,i,i,i,nt,nt,nt,nt,nt,nt,nt
CN(CCc1cnn(C)c1)Cc1cn[nH]c1-c1ccc(-c2ccccc2)cc1,i,i,i,i,i,i,nt,nt,nt,nt,nt,nt,nt
Cc1sc(N)c(C(=O)c2ccccc2)c1C,i,i,253[activator],i,248,i,126,i,i,i,i,i,i
COc1ccc(C(=O)/C=C/c2ccc(OC(=O)c3cc(OC)c(OC)c(OC)c3)cc2)cc1,159.0[activator],i,i,i,i,i,119.5,i,i,i,i,i,i
O=C(O)COCC(=O)Nc1ccc(-n2nc(C(F)(F)F)cc2-c2cccs2)cc1,i,i,?,nt,i,i,nt,nt,nt,nt,nt,nt,nt
C=C(C)CC(NCCc1ccccc1)c1ccco1 (configuration not stated),i,156[activator],i,i,i,i,nt,i,i,i,i,i,i
Cc1nc2cc(N=NC3=C(O)CCCC3=O)ccc2s1,i,i,i,i,i,i,nt,nt,nt,nt,nt,nt,nt
CC(=O)Oc1ccc(OC(C)=O)c2c1CC(C)=C(C)C2,i,i,?,nt,i,i,nt,nt,nt,nt,nt,nt,nt
CCN1CCN(C(=O)C2CCC(CNS(=O)(=O)c3ccccc3)CC2)CC1 (configuration not stated),nt,nt,nt,i,nt,nt,nt,i,i,i,i,i,i
CC(=O)c1c(C(C)=O)c(C)n(NC(=O)c2ccc(Cl)cc2)c1C,i,193.8[activator],163.0[activator],i,71,i,nt,i,i,i,i,i,i
c1ccc2c(C3=NNC(=NC4CCCCC4)SC3)c[nH]c2c1,i,i,i,i,i,5.2,96,i,i,i,i,i,i
Cc1ccc(OCC(=O)N2c3ccccc3CC2C)c([N+](=O)[O-])n1 (configuration not stated),i,i,i,i,i,i,nt,nt,nt,nt,nt,nt,nt
